Compound activity from PubChem BioAssay.
Only some compounds are listed: those with a hit (about 3.7% of all), similar ones and a draw of the others.
BJeLR lethal = kills HRASV12-expressing BJeLR cells; BJeLR (HRASV12) viability, CellTiter-Glo ATP luminescence, 48 h; inhibition, % (no concentration beside the values); 0.17% of 300,000 active; in the data active = inhibition above about 50%
BoNT A protease = blocks Botulinum neurotoxin A light chain protease. multiplex microsphere protease substrate cleavage, flow cytometry. inhibition, % at 10 µM. 0.17% of 360,000 active
Anthrax LF prot = blocks Bacillus anthracis lethal factor protease; P15917; multiplex microsphere protease cleavage assay, LF; inhibition, % at 10 µM; 0.12% of 360,000 active; AID 588501
Target sequence (P15917 whole entry, looked up): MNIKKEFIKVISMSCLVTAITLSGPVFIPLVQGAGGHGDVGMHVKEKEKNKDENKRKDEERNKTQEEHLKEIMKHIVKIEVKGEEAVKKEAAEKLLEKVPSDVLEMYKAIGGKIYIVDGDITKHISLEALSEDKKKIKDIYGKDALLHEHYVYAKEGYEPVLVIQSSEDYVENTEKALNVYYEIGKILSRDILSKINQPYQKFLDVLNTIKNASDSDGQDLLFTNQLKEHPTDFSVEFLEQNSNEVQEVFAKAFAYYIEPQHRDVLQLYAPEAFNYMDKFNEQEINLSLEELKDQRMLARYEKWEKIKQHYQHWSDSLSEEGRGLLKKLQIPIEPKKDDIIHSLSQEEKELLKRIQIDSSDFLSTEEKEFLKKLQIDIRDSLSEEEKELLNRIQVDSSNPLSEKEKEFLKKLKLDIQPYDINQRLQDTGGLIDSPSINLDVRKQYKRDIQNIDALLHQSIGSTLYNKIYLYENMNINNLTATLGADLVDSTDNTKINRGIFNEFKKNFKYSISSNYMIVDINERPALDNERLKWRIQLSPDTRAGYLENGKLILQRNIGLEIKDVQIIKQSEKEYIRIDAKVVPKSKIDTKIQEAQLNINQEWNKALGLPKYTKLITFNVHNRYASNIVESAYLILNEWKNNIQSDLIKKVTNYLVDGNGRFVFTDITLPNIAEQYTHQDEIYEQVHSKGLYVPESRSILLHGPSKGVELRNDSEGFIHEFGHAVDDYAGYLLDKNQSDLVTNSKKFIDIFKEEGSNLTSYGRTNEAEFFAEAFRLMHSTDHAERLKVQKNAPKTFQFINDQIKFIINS
BH1578 lux ind = induces V. cholerae light production without autoinducers; V. cholerae BH1578 lux reporter, luminescence, 6 h; activation, % at 18.7 µM; 0.16% of 350,000 active; in the data active = activation mostly above about 9.7%, no sharp cut-off
BoNT F protease = inhibitors of Botulinum neurotoxin F light chain protease; Multiplex microsphere protease cleavage assay, flow cytometry; inhibition, % at 10 µM; AID 588497; 0.22% of 360,000 active; in the data active = inhibition above about 35%, passing the limit was not always enough
Autofluor counter = counter-screen for toxin protease inhibitors: compound fluorescence | 3.1% of 360,000 active | compound autofluorescence counterscreen, microsphere flow cytometry; hits give high values | fluorescence intensity (no concentration beside the values); in the data active = fluorescence intensity above about 16000
BoNTA LC inh 2 = blocks botulinum neurotoxin A light chain protease; 10% of 150 active; multiplex microsphere protease cleavage assay, flow cytometry; shares compounds with BoNT A protease; AID 602325; inhibition, % at 10 µM; in the data active = inhibition above about 24%
LF protease CP2 = Bacillus anthracis lethal factor protease inhibition | shares compounds with BoNT A protease | multiplex microsphere protease cleavage assay | inhibition, % at 10 µM | 7% of 150 active | AID 602327; in the data active = inhibition above about 25%
BoNTF LC inh 2 = BoNT/F light chain protease inhibition; shares compounds with BoNT A protease; multiplex microsphere protease cleavage assay, flow cytometry; inhibition, % at 10 µM; 7% of 150 active; AID 602336; in the data active = inhibition above about 25%
Of the large screens only hits and unclear results are named; the others gave an inactive call (follow-up assays come after a bar, where shown). Rule as the data show it, unless noted: active = inhibition above about 30%; inconclusive = no clear call, values can overlap the other calls; inactive = below that.

CN=c1nc(-c2ccccc2)n(-c2ccccc2)s1	BoNT F protease 48.2 (no result: BJeLR lethal) | BoNTA LC inh 2 inactive | LF protease CP2 inactive | BoNTF LC inh 2 inactive
Cc1cc2cc(CNC(=O)c3ccc(C)c([N+](=O)[O-])c3)ccc2[nH]1	BoNT A protease 64.8 | BoNTA LC inh 2 inactive | LF protease CP2 inactive | BoNTF LC inh 2 inactive
Cc1cc2ccccc2n1CCNC(=O)COc1ccccc1	BoNT A protease 84.4 | BoNTA LC inh 2 77.2 | LF protease CP2 49.7 | BoNTF LC inh 2 inactive
COc1ccc(-c2nc3c(Cl)cc(C(F)(F)F)cn3c2Cc2ccsc2)cc1OC	none (no result: BJeLR lethal, BH1578 lux ind) | BoNTA LC inh 2 inactive | LF protease CP2 inactive | BoNTF LC inh 2 inactive
Cc1cc2cc(CNS(=O)(=O)c3ccccc3)ccc2n1C	BoNT A protease 83.3 | BoNTA LC inh 2 inactive | LF protease CP2 inactive | BoNTF LC inh 2 inactive
O=C(CSc1nc2cc(Cl)ccc2s1)NCC1CCCO1 (configuration not stated)	none (no result: BJeLR lethal)
COc1ccc(CC(=O)OCC(=O)c2c[nH]c3ccccc23)cc1	BoNT A protease 52.7 (no result: BJeLR lethal) | BoNTA LC inh 2 inactive | LF protease CP2 inactive | BoNTF LC inh 2 inactive
CC1CCN(c2ccc3c(c2)S(=O)(=O)c2cccc(C(=O)NC4CC4)c2C3=O)CC1	none (no result: BJeLR lethal) | BoNTA LC inh 2 inactive | LF protease CP2 inactive | BoNTF LC inh 2 inactive
O=S1(=O)CC(N2CCC(c3ccccc3)CC2)CN1Cc1ccc(F)cc1 (configuration not stated)	none (no result: BJeLR lethal, BH1578 lux ind)
O=C(CC1c2ccccc2C=C(c2ccsc2)N1c1ccc(-c2cccnc2)cc1)C1CC1 (configuration not stated)	none (no result: BJeLR lethal, BH1578 lux ind)
Cc1ccccc1OCC(=O)OCC(=O)c1c[nH]c2ccccc12	none (no result: BJeLR lethal) | BoNTA LC inh 2 inactive | LF protease CP2 inactive | BoNTF LC inh 2 inactive
CCN(CC)c1ccc(/C=N/N(c2ccccc2)c2ccccc2)c(O)c1	none
CN1/C(=C/C=C/c2n(C)c3cc([N+](=O)[O-])c([N+](=O)[O-])cc3[n+]2C)C(C)(C)c2ccccc21	BoNT A protease inconclusive, Anthrax LF prot inconclusive, BoNT F protease inconclusive (no result: BJeLR lethal)
Cc1[nH]c2ccccc2c1/C=N/Nc1ccc([N+](=O)[O-])cc1	none
CCC(=O)NCCn1c(C)cc2ccccc21	Anthrax LF prot 33.2 | BoNTA LC inh 2 34.0 | LF protease CP2 inactive | BoNTF LC inh 2 27.8
Cc1cc2ccccc2n1CCNC(=O)c1ccc(Br)o1	BoNT A protease 66.4 | BoNTA LC inh 2 inactive | LF protease CP2 inactive | BoNTF LC inh 2 inactive
COc1cc(C=C2C(=O)C=CC2=O)ccc1O	none (no result: BJeLR lethal, BH1578 lux ind)
Cc1cc2ccccc2n1CCNC(=O)Cc1cccc2ccccc12	BoNT A protease 55.2 | BoNTA LC inh 2 inactive | LF protease CP2 inactive | BoNTF LC inh 2 inactive
COc1ccc(S(=O)(=O)NCc2ccc3c(c2)cc(C)n3C)cc1	BoNT A protease 79.4 | BoNTA LC inh 2 24.2 | LF protease CP2 inactive | BoNTF LC inh 2 inactive
CCN(CC)S(=O)(=O)c1ccc(C(=O)NCc2ccc3c(c2)cc(C)n3C)cc1	BoNT A protease 80.8 | BoNTA LC inh 2 inactive | LF protease CP2 inactive | BoNTF LC inh 2 inactive
COc1ccc(C#Cc2ccc(C3=CC(=O)CC(C)(C)C3=O)cc2)cc1	Anthrax LF prot 29.6 (no result: BJeLR lethal) | BoNTA LC inh 2 inactive | LF protease CP2 inactive | BoNTF LC inh 2 inactive
OC[C@@H]1CN(Cc2cccc3ccccc23)C[C@H](n2cnc3c(NCc4ccco4)ncnc32)O1	none (no result: BJeLR lethal)
O=C1NC[C@@H](CCCCN2C[C@H](Cc3ccccc3)N(Cc3ccccc3)C(=O)C2=O)N(CCc2ccccc2)C1=O	none (no result: BJeLR lethal, BH1578 lux ind)
CC(C)(C)OC(=O)N1CCC[C@@H]1C(=O)N1CCC[C@@H]1C(=O)NCc1ccccc1Cl	none (no result: BJeLR lethal, BH1578 lux ind)
COc1cc(CC(=O)OCC(=O)c2c[nH]c3ccccc23)cc(OC)c1OC	BoNT A protease 50.2 (no result: BJeLR lethal) | BoNTA LC inh 2 inactive | LF protease CP2 inactive | BoNTF LC inh 2 inactive
COc1ccc(Cc2c(-c3ccc(OC)c(OC)c3)nc3cc(C)c(Br)c(C)n23)c(C)c1	none (no result: BJeLR lethal, BH1578 lux ind) | BoNTA LC inh 2 inactive | LF protease CP2 inactive | BoNTF LC inh 2 inactive
Cc1c(Br)cccc1NC(=O)C1(C)CCN1Cc1ccccc1OC(F)F (configuration not stated)	none (no result: BJeLR lethal)
CCCc1cnc(Nc2nc(C(N)Cc3ccc(C(F)(F)F)cc3)cs2)nc1 (configuration not stated)	none (no result: BJeLR lethal)
COc1ccccc1N1CCN(c2ccc3c(c2)S(=O)(=O)c2cccc(C(=O)NCc4cccc(F)c4)c2C3=O)CC1	none (no result: BJeLR lethal) | BoNTA LC inh 2 inactive | LF protease CP2 inactive | BoNTF LC inh 2 inactive
C(=N\Nc1nc2ccccc2[nH]1)/c1cccc2nccnc12	none
C=CCn1c(SCc2csc(C)n2)nc2sc3c(c2c1=O)CCCC3	none
O=C(CNC(=O)c1ccco1)OCC(=O)c1ccc(Br)cc1	none
CC1CCN(c2ccc3c(c2)S(=O)(=O)c2cccc(C(=O)NC[C@@H]4CCCO4)c2C3=O)CC1	none (no result: BJeLR lethal) | BoNTA LC inh 2 inactive | LF protease CP2 inactive | BoNTF LC inh 2 inactive
Cc1cc2cc(CNC(=O)c3ccc(S(=O)(=O)N4CCCC4)cc3)ccc2n1C	BoNT A protease 79.7 | BoNTA LC inh 2 inactive | LF protease CP2 inactive | BoNTF LC inh 2 inactive
O=C(COC(=O)COc1ccc(Cl)cc1)NC1CCS(=O)(=O)C1 (configuration not stated)	Autofluor counter inconclusive (no result: BJeLR lethal)
O=C(NC1CCCCC1)c1cccc2c1C(=O)c1ccc(N3CCC(Cc4ccccc4)CC3)cc1S2(=O)=O	Anthrax LF prot 34.1 (no result: BJeLR lethal) | BoNTA LC inh 2 inactive | LF protease CP2 inactive | BoNTF LC inh 2 inactive
Cc1[nH]c2ccccc2c1C(=O)COC(=O)c1ccccc1O	none (no result: BJeLR lethal) | BoNTA LC inh 2 inactive | LF protease CP2 inactive | BoNTF LC inh 2 inactive
Cc1c(NC(=O)c2cc(-c3ccc4c(c3)OCO4)on2)c(=O)n(-c2ccccc2)n1C	none
COC(=O)c1c(C(=O)OC)c2c(-c3ccccc3)cc3cccc1n32	BoNT A protease 36.9, Anthrax LF prot 36.7 (no result: BJeLR lethal) | BoNTA LC inh 2 inactive | LF protease CP2 inactive | BoNTF LC inh 2 inactive
COc1ccc(Cc2nc3ccc(C(=O)NCCc4ncccc4C)cc3o2)cc1OC	none (no result: BJeLR lethal)
C(=N\n1cnnc1)/c1ccccn1	none
CCCCNC(=O)C1(C)CCCCN1C(=O)c1c(C)noc1C (configuration not stated)	none (no result: BJeLR lethal)
Cc1cc2ccccc2n1CCNC(=O)C(C)(C)C	BoNT A protease 96.1 | BoNTA LC inh 2 inactive | LF protease CP2 inactive | BoNTF LC inh 2 inactive
COc1ccc(Cc2c(-c3ccc(OC)c(OC)c3)nc3c(C)cc(Br)cn23)c(C)c1	BoNT A protease 31.6 (no result: BJeLR lethal, BH1578 lux ind) | BoNTA LC inh 2 inactive | LF protease CP2 inactive | BoNTF LC inh 2 inactive
Cc1ccc(S(=O)(=O)N2C[C@H]3[C@H]4C(=O)N(c5ccccc5)C(=O)[C@H]4C[C@H](OC(=O)NCc4ccccc4F)[C@@]3(O)C2)cc1	none (no result: BJeLR lethal)
CCn1c(SCC(=O)OC)nnc1-c1c[nH]c2ccccc12	none
Cc1cc2cc(CNC(=O)c3ccc(S(=O)(=O)N4CCCCC4)cc3)ccc2n1C	BoNT A protease 79.9 | BoNTA LC inh 2 inactive | LF protease CP2 inactive | BoNTF LC inh 2 inactive
